# How the values were obtained:
# ETS1 [1] = target: T1, ETS1 (UniProt P14921); assay: ETS1 binding intensity (PBM fluorescence), ETS1 alone (arbitrary fluorescence units); higher = stronger binding; conditions: ETS1 concentration 1 nM; RUNX1 concentration 0 nM
# T1 sequence: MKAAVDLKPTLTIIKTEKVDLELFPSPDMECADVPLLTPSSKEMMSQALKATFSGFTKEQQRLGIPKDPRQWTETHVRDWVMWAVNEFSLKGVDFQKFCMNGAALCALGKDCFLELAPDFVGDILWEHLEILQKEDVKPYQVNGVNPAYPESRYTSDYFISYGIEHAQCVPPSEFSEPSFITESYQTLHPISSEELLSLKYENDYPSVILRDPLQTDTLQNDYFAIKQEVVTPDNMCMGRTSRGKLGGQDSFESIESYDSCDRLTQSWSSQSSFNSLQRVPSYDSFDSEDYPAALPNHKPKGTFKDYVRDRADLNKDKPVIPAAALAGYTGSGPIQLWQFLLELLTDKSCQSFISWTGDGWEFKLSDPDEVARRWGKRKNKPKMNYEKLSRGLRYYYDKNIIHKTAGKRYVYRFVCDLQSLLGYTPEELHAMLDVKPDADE
# ETS1 [2] = target: T1, ETS1; assay: ETS1 binding intensity (PBM fluorescence) in presence of RUNX1, normalised to ETS1-only experiment (arbitrary fluorescence units); higher = stronger binding; conditions: ETS1 concentration 1 nM; RUNX1 concentration 25 nM
# RUNX1 [3] = target: RUNX1 (UniProt Q01196); assay: RUNX1 binding intensity (PBM fluorescence) in presence of ETS1, normalised to RUNX1-only experiment (arbitrary fluorescence units); higher = stronger binding; conditions: RUNX1 concentration 2 nM; ETS1 concentration 25 nM
# RUNX1, sequence (Q01196 whole entry): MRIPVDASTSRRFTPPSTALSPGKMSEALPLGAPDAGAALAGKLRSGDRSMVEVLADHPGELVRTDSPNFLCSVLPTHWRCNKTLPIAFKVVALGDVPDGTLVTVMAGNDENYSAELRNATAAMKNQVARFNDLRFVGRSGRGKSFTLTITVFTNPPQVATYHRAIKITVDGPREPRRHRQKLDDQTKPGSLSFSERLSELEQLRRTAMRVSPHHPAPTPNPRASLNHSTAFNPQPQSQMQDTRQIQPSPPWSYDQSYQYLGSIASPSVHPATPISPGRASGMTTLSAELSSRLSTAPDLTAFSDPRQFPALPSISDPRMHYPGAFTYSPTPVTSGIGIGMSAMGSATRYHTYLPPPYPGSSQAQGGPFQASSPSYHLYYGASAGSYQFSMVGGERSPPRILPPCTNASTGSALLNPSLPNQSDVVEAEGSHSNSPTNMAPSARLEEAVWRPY
# Description: (§1)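 Cooperative gcPBM on 36-bp genomic probes with neighbouring ETS1 and RUNX1 sites. Recombinant human RUNX1 (2 nM) was incubated alone or with ETS1 (25 nM) and detected with anti-RUNX1 antibody plus Alexa488 secondary. Values are medians over 4 replicate spots; the RUNX1+ETS1 data were normalised to the RUNX1-only data. The probes sit in constant array flanks that are not printed.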
# RUNX1 [4] = target: RUNX1 (UniProt Q01196); assay: RUNX1 binding intensity (PBM fluorescence), RUNX1 alone (arbitrary fluorescence units); higher = stronger binding; conditions: RUNX1 concentration 2 nM; ETS1 concentration 0 nM
# Description: as §1
# 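Throughout, for RUNX1 binding intensity (PBM fluorescence) in presence of ETS1, normalised to RUNX1-only experiment: Full-length recombinant human ETS1 or RUNX1 bound to double-stranded 36-bp genomic probes on microarrays, detected by protein-specific primary antibody and Alexa488 secondary, spot fluorescence as median of four replicate spots.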
# 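Throughout, for RUNX1 binding intensity (PBM fluorescence), RUNX1 alone: Full-length recombinant human RUNX1 bound to double-stranded 36-bp genomic probes on a high-density microarray, scored as Alexa488 fluorescence per spot via anti-RUNX1 antibody, median of four replicate spots.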
Sequence,ETS1 binding intensity (ETS1 [1]),ETS1 binding intensity (ETS1 [2]),RUNX1 binding intensity (RUNX1 [3]),RUNX1 binding intensity (RUNX1 [4])
ACTTGACTTCCTGTGGGGTGTGTGGTGTCTGCACTT,940,901,2010,
CTCCTGTTCCGGCTCAAAGGGAAACCGCTGCTTTTC,605,907,1460,
GAGCCACCGGAAACGGAGCTGCGGCCGCGCCCCGCC,5340,7820,1650,
TCCCTTACCTTCCTGCTGCCACCAAACCACCAAACC,460,1040,3260,
CTCTTCCTGCCTGTCCGTGGCTGGTGTGGTTTGCGT,457,616,2670,
GTATCACTTCCTGTTTTCCTCTGTGGCTTACTGCTG,3310,3330,3210,
CCCGCTACACAAGGCGGATGTGGTACCCTCACTTGT,3810,6380,1530,
ATCTTAAGTGTTTCCTGACACCACAAATCCCCAAAC,501,507,1020,
TTTCCTCGGATTCCCGGATGTGGGTGAGTTCATTTG,5690,9630,2000,
CCAGCAAAGGAAGCTTGGTCAACCACAGCAGCCTGT,393,463,891,
AGAGCGAGGAGGACTTCCTGCGGCAGGTCGGCGTGA,635,622,1080,
CTCTGAGCAGGAAGTGACAAAACCACGCAGGGCAGG,3150,6770,1160,
GGCCCTTCTGGGGCAGGATGTGGTGCCTGCCAAAGG,4650,6110,891,
AGGACCGGAAGTGCCCGAGGGCGGCCGCAGAACGGT,8870,16700,1320,
AATCCCGGAAACGCGGATTCAGCGGAGCGCGGTGAC,1280,1500,1260,
GGACGCTTCCGGTGGAAGGGAGCTGTTGCGGGGCTT,1410,1660,1950,
AATATCCTGTATGTCATGCTTAAAAAGCCACAAAAC,547,1070,2050,
ACAGGAAATGACTTAGGGAAAGTCCCAACCGCAATC,2800,15700,1530,
CTACCCTCCCTCTTCCTGTGGTTTCTCAAACATGTC,729,937,5090,
CTTACAGTCACAACAGGATGTGGTTTGACATTTACT,6780,32800,3860,
GTTGGGTGGGGAAGTGGATGGTGGTTTTGGCAGAGG,542,713,1210,
GGGCCAGAGACGCCGGAAGTGACCGCGCGGTGCGCC,11700,18400,1210,
GAGCGCAGGACGGAAGCTCGGTGCGGGTGCGGCCTC,964,938,917,
TGTCATCCCGGAAACTGATAACAAGACCGCGAGTCA,1910,2530,1450,
TACAGCTGGAACGTCCTGTGGTTAACATTCTGCTCT,423,568,1970,

Sequence,ETS1 binding intensity (ETS1 [1]),ETS1 binding intensity (ETS1 [2]),RUNX1 binding intensity (RUNX1 [3]),RUNX1 binding intensity (RUNX1 [4])
AACATCCGGTTCCCGGTTCTGCCCCCTACCGCAGCT,3190,5870,3920,
CAAAGTGATGGGGGAAATGGTTGTGGTTTTGGGTGG,553,3760,1500,
GCCGTAGCGGAAGAGTGTTCGTGGTCATGTGACGCC,671,814,1160,
GGGCAGGAAGGAAGAGGGCTCCTCCCCACAAGCTCT,437,492,862,
GGTCTCACCGCTCTTCCGCTTGCGGTTTCGGGGGCC,780,5370,4570,
TTTCACTTCCGGCATGTTTTTCACCCACAGGGATAT,3910,3980,2750,
TTAGCACATCCTGGGTACACAGACCACAGCCTCCTC,367,475,2140,
GGCTGGCCTAGGAACTTCCGCCACAAGTCCCGCCCC,1860,2220,1390,
GGACTTCCTGAACTGGGAGGTCACCGACCACAACCT,354,671,1740,
CCGCCGCGCGCCGGATGCTAAGACCGCGATTTCCCC,4180,7590,1110,
GGGCAGGGCATTTCCTTTGTGGCTGGTGCTCACGGA,493,413,1360,
CCACGTAAAGGCGGAAGCGGTTGAGTGGACGCCATC,3090,4150,1640,
GCAACAGGAAGGACCAAGTCCCCTCCCGCAATTTTA,627,955,1020,
ACCATAAGGACCGGAAGCAGAGACCACACTGGTGCT,7910,12600,1440,
CAAGCTGGCAGGAAGCGCGGTGCAACCACAAGAGTC,1870,6690,1260,
GAGTGCCGTTTCCCCCGCTCACCGCGGGCTAGGGAG,,,1040,942
AGCTTCCGAGTCTGTTGTGGAGTGGGAACCGCGACT,,,1020,724
ATTAAAAAAATTTCCTTTGTGGTCACTTAGTTATTA,,,1520,1350
GGGCATGGTGGCTTCCGACCGCGGGGACCCCGAGAG,,,956,738
CCCCTACTTCCCTTTTTGCTGGGCCGCAGTTTCGGT,,,2220,1490
GGCGCTAGGCTTCCGGATCGCGGTGGGCGGAGTTCA,,,1230,678
CTCAGGTTATCTAGGAAATCTACCGCACGCTAAAGT,,,793,858
GCTGTCCGTTTCCGAGATGTTAATGCGGGGTCTTGC,,,1070,866
TTCTCATCCGGCCGGCTTGCTTTCCCCTGCGGTCGT,394,641,1650,
ACCGAAAACAGGGCCTTCCGCGGTTATACAGATCCT,,,998,868

Sequence,ETS1 binding intensity (ETS1 [1]),ETS1 binding intensity (ETS1 [2]),RUNX1 binding intensity (RUNX1 [3]),RUNX1 binding intensity (RUNX1 [4])
GCTGGGCCATCCTGCCACATGCACCGCATCTCTGGG,,,878,759
CCAGCCACTTCCGCTCGTCCGCCTAATACCGCGCCT,2130,2430,4930,
AGTCGGAAGCCATCTGCCCCAACTTGCGGTCTTCAC,,,1080,1070
ATCTTCAGGAAGCGGTATCAACCTGAAAACCACCAC,561,870,1250,
TGTATGAAAAAAACAGGAAACCACAGAGAACTGAGG,,,2060,1060
CTTAGGACTTCCCGTAGATGGTGGTCTGTGCTAAGG,,,1050,706
ACGGTGCGTTTCCCCAACTACACCGCACGTCACGGA,,,827,988
AATGCAGCATTTCCTCTCCAGTTCACCACAGGCCCC,,,2420,1490
TGACACCAGCCCTGAGGATGTGGTTCATCCTCCCAC,,,817,868
TTATGCCTCAGGATGAACGAACCTCAAACACCCAGG,,,858,904
CAGAGGAAGCCCACCCCATAAAAGAACCACAGATAA,,,864,1010
GTTGAGTTCCGGGGGAGGTTGAGTTCCTGCGGTCAA,,,2450,1220
GATGGGCGAGTCAGGAAACCACAGCTCTGAGGGTGG,607,1190,1300,
TATTTCCTGTGCACAGAAGCAGCTGGGCCGCAGAGT,557,680,1940,
GCCCCTTTTTCCTGGGATGAGCGGTTAGCGGAGGGG,,,1080,1090
GGGGGAGCAAGCGCCTTCCGCGGTCGCTGGGGGGAG,,,812,939
GTCCCCTGAATTTTCCTGTGGTTCTTATCACCAGGT,,,1360,1180
CTTTGTTACTTTGGGGAAATGTGGTTCTGCGCCACC,,,927,1110
CAGTTTATCCTGTGAGAGCCTTGTGGTTCCTACTAA,,,859,773
CGGCTAGGAAATAAAGAGCCTTCTCTCCGCGGTAGG,,,2200,2270
AGTTTCTTCTTTCCGGTGGGTTTGTGGTCTTGCTGA,1160,2990,2770,
TTGCTCGGCTTCCTGGAGCTGTGGTCCGTGTGGGCT,,,1020,708
GCTTAAGGAAGGGACAACTAGAGTGGGTTACTCTGC,,,717,863
GCGGCTTTGTACGGAAACCCACACACATTGTTATTT,,,1020,984
AGTTTTCCGTCGGGCTCCCAGTGACGCCGCAGAGGT,,,1180,764

Sequence,ETS1 binding intensity (ETS1 [1]),ETS1 binding intensity (ETS1 [2]),RUNX1 binding intensity (RUNX1 [3]),RUNX1 binding intensity (RUNX1 [4])
GGGGGAAGCTTCCTGAGGTGAAATAGACCGCTGTGC,,,960,735
CTGTGACACGTGCGGAAGCTGTGGTAAGTGCATCCA,,,984,840
GGCAGCCGATGCATCCTGCGGTGTGTGGCCCTCAGA,,,1040,787
GGACGCCGCCGGAAGCGCGACCCGCACTCCCGGTAG,,,1260,794
CGGGGTTTCCTGGTGGCTGCGAGCGGTGGGGACGGC,,,1140,728
AGGTTCGTGGCAGGAAAGTTTGTGGCAGCAAAGCCT,,,1100,1190
CTGAGACATCCTGATAATTCTGTGGGTTACCCCAAA,,,1280,728
GGCGAGGCTGAGAGGAAACCACACTCTCACTGGGGT,,,921,933
CTGCTAGCGGAAGCAGCCAAGCCCACAGGCTCCAGG,,,1040,732
GGGTGAGTATTTCCTCCTGCGGTGGGTCGGCATGTA,,,1570,796
CCACCTCCTCCGGACGCCGCCCGCAACTGAGCATGC,,,1230,1030
CCGGGAAACACGGGAGAGCGACCGAAACCGCAATCA,,,4390,3650
AGTTTCCTGAACTCAGAGCACAGTTGTGGTGCAGAA,,,1270,743
GACACAAGACAGTTTCCGTCAGTGGTTAAGCCCTAA,,,1270,845
CTAGCCAGGAAGATAAAGAAGAAACCACCAAAGAGA,,,834,870
TAAATCGGAAACTCGCCGCTCAGCCCGCAGCCGCCG,,,808,901
TGAGGAGAGCGAGGAAGTGGTTTTCTCTTCGCACAG,,,948,746
AGACTCCATCCGCCATGTTGGATGCCGCAGATTCGC,,,1050,813
CGGGCCGGATCGCCTTCGCCGCCGCCCGCCCGCAAA,,,866,979
TGGCAGCGGGTGCGGAAACCACAGGCCTCCAGGCTT,,,2470,1480
TGCTGCAGCGGCGCTTCCTGGTGGTCAGGGCGCCAT,,,924,707
GCCTCCTTCCTGGGCTCCTTTAAGAGGGTGGTAACG,,,1130,743
TTGATTGGAGCAGGATGTGGTCAGAACAGTATGCAG,,,4860,794
AGAGGCTTCCTGAGGAACTGGTGTGGTCAGGGGAGC,,,1010,740

# Reference: the supplement of paper PMC10681739
